This is a sample that favours compounds with a hit; in the whole collection about 11% have one here.
JMJD2A Tudor: qHTS Assay for Inhibitors of JMJD2A-Tudor Domain; AID 504339, 2011; actives 4.4% (n = 390,000); AlphaScreen JMJD2A-Tudor / H3K4me3 peptide binding; Potency, µM (series often up to 114 µM), for the others: at the top dose activity change, negative = inhibition, actives largely listed as inhibitors; note: % is set by controls: 0 for no effect and ±100 for the full control effect; nearly all actives have a fitted effect of over 50% in size
G9a inh: qHTS Assay for Inhibitors of Histone Lysine Methyltransferase G9a | actives 8.8% (n = 350,000) | Histone-lysine N-methyltransferase EHMT2 (Homo sapiens), Q96KQ7 | G9a H3K9 monomethylation, AlphaScreen, 2 h | Potency, µM (series often up to 102 µM), without a hit: at the highest dose activity, negative = inhibition, most hits filed as inhibitors; note: % is set by controls: 0 for no effect and ±100 for the full control effect; nearly all actives have a fitted effect of over 75% in size
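AlphaScreen detection with an anti-monomethyl H3K9 antibody quantified product after a 2 h room-temperature reaction containing 500 nM biotinylated H3K9 peptide, 20 µM SAM and 20 nM enzyme, which had been preincubated 15 min with compound.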
L3MBTL1 block: qHTS Assay for the Inhibitors of L3MBTL1 | Potency, µM (titrated, usually from 57.1 µM), for inactives: at the highest dose activity, negative = inhibition, actives largely listed as inhibitors | AlphaScreen L3MBTL1–H3K9me1 peptide binding | AID 485360, 2010 | actives 0.66% (n = 230,000); note: % is set by controls: 0 for no effect and ±100 for the full control effect; nearly all actives have a fitted effect of over 60% in size
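L3MBTL1 50 nM + b-AHA-H3(1-15)K9me1 75 nM, 30 min RT; compound added, 30 min RT; streptavidin donor/Ni-chelate acceptor beads 10 ug/mL each final, 30 min RT dark; AlphaScreen read.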
HP1b binding inh: HTS for Inhibitors of HP1-beta Chromodomain Interactions with Methylated Histone Tails | AID 540317, 2011 | actives 0.56% (n = 390,000) | Chromobox protein homolog 1 (Homo sapiens), P83916 | Potency, µM (titrated, usually from 114 µM), for inactives: at the highest dose activity change, negative = inhibition, usual class: inhibitors | AlphaScreen HP1-beta / biotin-H3K9me3 peptide binding; note: nearly all actives have a fitted effect of over 70% in size
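Compound inhibition of the preformed complex between 50 nM HP1-beta and 50 nM biotinylated H3K9me3 peptide was read by AlphaScreen. Buffer was PBS pH 7.4 with 0.01% Tween-20. Incubations ran 30 min at room temperature, with 10 ug/mL donor/acceptor beads.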
BAZ2B inh: qHTS Assay for Inhibitors of BAZ2B; Bromodomain adjacent to zinc finger domain protein 2B (Homo sapiens), Q9UIF8; AlphaScreen BAZ2B-H3K14Ac peptide displacement; Potency, µM (highest dose often 114 µM), for the others: at the highest dose activity change, negative = inhibition, hits mostly inhibitors; actives 4.4% (n = 360,000); note: % is set by controls: 0 for no effect and ±100 for the full control effect; nearly all actives have a fitted effect of over 60% in size
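Multi-concentration screen (max 110 uM) measuring displacement of acetylated histone H3 peptide from BAZ2B by AlphaScreen, using 50 nM protein, 50 nM peptide and 10 ug/mL streptavidin donor plus Ni-chelate acceptor beads.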
* marks the source's active call; other numbers are inactive results; ? = inconclusive; nt = no result shown; ! = not confirmed by another sample; [ ] = remark or other dose. Calls come from the whole dose curve; as a rule, active = well fitted inhibition curve with a large enough effect; inconclusive = small, poorly fitted or top-dose-only effect; inactive = no such curve, though single readings can be large or run the other way. Potency is the fitted concentration of half-maximal effect.

SMILES	JMJD2A Tudor	G9a inh	L3MBTL1 block	HP1b binding inh	BAZ2B inh
Cc1ccc(NC(=O)c2ccc(NC(=O)C3CCCC3)cc2)c(C)c1	-8.2%	nt	nt	50.2%	nt
O=C1C[C@@H]2c3c(cccc3CN1Cc1ccccc1Br)C[C@@H](O)[C@H]2O	-19.0%	nt	nt	22.2%	nt
CCc1ccccc1NC(=S)N1CCNC(=O)C1CC(=O)OC (stereo not drawn)	44.7µM*	-19.9%	-2.2%	-1.3%	-13.8%
C#CCOCCOCCOCCNc1nc(N2CCN(C(=O)Cn3cc(CC(C)O)nn3)CC2)nc(N2CCN(C(=O)[C@H]([C@@H](C)O)n3cc(CCCCN)nn3)CC2)n1 (stereo partly drawn)	-13.3%	nt	nt	4.3%	nt
CN(C)CCN(C(=O)c1ccc(N2C(=O)CCC2=O)cc1)c1nc2cc3c(cc2s1)OCCO3	nt	31.6µM*	nt	nt	?
COc1cc2[nH]c(=O)n(CCCC(=O)N(C)Cc3ccccc3)c(=O)c2cc1OC	-12.6%	-0.4%[59 µM]	nt	9.9%	-4.1%
O=C(CCC(=O)c1ccc(Oc2ccccc2)cc1)Nc1ccc(C(=O)O)cc1	-13.3%	-0.6%	0.2%	23.4%	-28.1%
Cc1cccc2c1c(N=NC(N)=S)c(O)n2C1OC(CO)C(O)C(O)C1O (stereo not drawn)	-1.7%	35.5µM*	4.1%	28.7%	-0.2%
COc1ccc(-c2cc(C(=O)OCc3ccccn3)c3ccccc3n2)cc1	20µM*	?	nt	204.6%	?
COc1ccc(Cc2n[nH]c(=S)n2Cc2ccccc2)cc1Cl	56.2µM*	6.31µM*	-12.1%	-17.5%	?
Cc1ccccc1-c1nn2c(=O)cc(CN3CCN(S(=O)(=O)c4ccc(Cl)cc4)CC3)nc2s1	-1.0%	-17.0%[59 µM]	nt	7.0%[57 µM]	2.6%
COc1ccc(CNC(=O)c2ccc3c(c2)N(Cc2c(F)cccc2Cl)C(=O)CS3)cc1	-2.0%	0.8%[59 µM]	nt	60.3%	4.0%
S=c1nc(-c2cccc(Cl)c2)[nH][nH]1	2.51µM*	1.58µM*	nt	12.2%	-20.2%
CCN(CC)CCCNC(=S)N(CCO)Cc1cc2cc3c(cc2[nH]c1=O)OCCO3	-21.3%	nt	-5.7%	11.8%	1.6%
CC(C)(C)NCCOc1ccc(Br)cc1	3.55µM*	17.8µM*	nt	-32.8%	?
N#Cc1cccc(NC(=O)Nc2cccs2)c1	-32.0%	79.4µM*	-0.8%	-13.1%	-7.3%
CCn1c(=O)n(-c2ccc(F)c(Cl)c2)c(=O)c2sc3ccccc3c21	-4.6%	6.0%[59 µM]	nt	29.0%	-11.2%
Cc1nc2nc(C)c(CCC(=O)NCCCN3CCN(c4cccc(Cl)c4)CC3)c(C)n2n1	?	50.1µM*!	-4.1%	13.8%	?
CCCNC(=S)N1CCC(NC(=O)c2cccc(C)c2)CC1	-7.6%	nt	-3.6%	29.1%	-1.4%
Cc1cc2c(s1)c1cnn(Cc3ccc(OC(F)F)cc3)c(=O)c1n2C	5.5%	nt	nt	nt	nt
Cc1ccc(O)c(N=CC2=C(O)c3ccccc3C2=O)c1	?	31.6µM*	?	-32.9%	39.8µM*
CN(N=Nc1nc[nH]c1C(=O)NN)C1CCCCC1	-16.7%	nt	nt	42.1%	nt
CCNc1nnc(CSc2nc3ccccc3s2)s1	-20.6%[57.1 µM]	4.47µM*	3.1%	55.8%	-3.9%
O=C(c1ccc(Cl)cc1)n1nc(-c2ccco2)nc1NCc1cccs1	7.6%	3.1%[59 µM]	nt	6.2%	-4.2%
CC(Oc1ccccc1)C(=O)Nc1nnc2n1CCS2 (stereo not drawn)	28.2µM*	1.58µM*	nt	-5.5%[57 µM]	20µM*
CN(C)S(=O)(=O)N(CC(=O)NCCSCc1ccccc1Cl)c1ccccc1	-13.7%	4.7%[59 µM]	nt	0.1%	-3.8%
CCCCOC(=O)Sc1nc2ccccc2o1	10.5%	25.1µM*	-1.2%	19.0%	24.6%

Screening data as filed in PubChem.
